Reference: PubChem BioAssay AID1159580 (chemical genetic matrix, 2015)
Out of some 5,500 compounds screened, about 2,000 (36%) were called active. Inconclusive results (about 18%) are left out. Cut-off read from the data, not from the text of the source: active = normalized growth mostly below about 0.91 (no sharp cut-off); inconclusive = no clear call, values can overlap the other calls; inactive = mostly above about 0.92. Some of the results follow.

Experiment: chemical genetic growth profiling, strain panel (AID 1159580);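 note: tested at 20 µM; growth read once vehicle control cultures reached saturation at 30 °C; 1 = growth at the plate median or of vehicle wells; lower values mean less growth of the strain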
Conditions: S. cerevisiae deletion strains, growth OD

Measured: normalized growth

C=C1CCC2(OC1)OC1CC3C4CC=C5CC(O)CC(O)C5(C)C4CCC3(C)C1C2C (centres undefined)
active: locus YAL026C, strain drs2, stronger effect = lower value 0.87 | locus YBR009C, strain hhf1, stronger effect = lower value 0.873 | locus YDR137W, strain rgp1, stronger effect = lower value 0.586 | locus YDR335W, strain msn5, stronger effect = lower value 0.899 | locus YGL253W, strain hxk2, stronger effect = lower value 0.855 | locus YHR142W, strain chs7, stronger effect = lower value 0.749 | locus YJL129C, strain trk1, stronger effect = lower value 0.853 | locus YJL164C, strain tpk1, stronger effect = lower value 0.886 | locus YLR262C, strain YPT6 (second series), stronger effect = lower value 0.548 | locus YMR205C, strain PFK2, stronger effect = lower value 0.865 | locus YNL071W, strain lat1, stronger effect = lower value 0.846 | locus YOR270C, strain vph1, stronger effect = lower value 0.771 | locus YPL051W, strain arl3, stronger effect = lower value 0.907
inactive: locus YAL021C, strain ccr4, stronger effect = lower value 0.929 | locus YAL030W, strain snc1, stronger effect = lower value 1.01 | locus YBL061C, strain skt5, stronger effect = lower value 1.01 | locus YBR023C, strain chs3, stronger effect = lower value 0.976 | locus YBR171W, strain sec66, stronger effect = lower value 1.01 | locus YBR231C, strain swc5, stronger effect = lower value 1.03 | locus YBR279W, strain paf1, stronger effect = lower value 0.995 | locus YCL011C, strain gbp2, stronger effect = lower value 0.914 | locus YCL016C, strain dcc1, stronger effect = lower value 0.979 | locus YCL069W, strain vba3, stronger effect = lower value 0.939 | locus YCR088W, strain abp1, stronger effect = lower value 0.984 | locus YDL005C, strain med2, stronger effect = lower value 0.995 | locus YDL040C, strain nat1, stronger effect = lower value 1.01 | locus YDR001C, strain nth1, stronger effect = lower value 1.01 | locus YDR069C, strain doa4, stronger effect = lower value 1.01 | locus YDR159W, strain sac3, stronger effect = lower value 0.916 | locus YDR195W, strain ref2 0.889 | locus YDR297W, strain sur2, stronger effect = lower value 1.01 | locus YDR334W, strain swr1, stronger effect = lower value 1.01 | locus YDR392W, strain spt3, stronger effect = lower value 0.819 | locus YEL003W, strain gim4, stronger effect = lower value 0.99 | locus YEL037C, strain rad23, stronger effect = lower value 1 | locus YEL061C, strain CIN8 (second series), stronger effect = lower value 0.94 | locus YER015W, strain faa2, stronger effect = lower value 1 | locus YER016W, strain bim1, stronger effect = lower value 0.992 | locus YER111C, strain swi4, stronger effect = lower value 0.958 | locus YER155C, strain BEM2 (second series), stronger effect = lower value 1.01 | locus YFR010W, strain ubp6, stronger effect = lower value 0.97 | locus YGL167C, strain pmr1, stronger effect = lower value 1.02 | locus YGL173C, strain kem1, stronger effect = lower value 1.01 | locus YGL227W, strain vid30, stronger effect = lower value 0.976 | locus YGL240W, strain doc1, stronger effect = lower value 1 | locus YHR013C, strain ard1, stronger effect = lower value 1.06 | locus YHR027C, strain rpn1, stronger effect = lower value 0.966 | locus YJL092W, strain hpr5, stronger effect = lower value 0.978 | locus YJL095W, strain BCK1 (second series), stronger effect = lower value 0.966 | locus YJL115W, strain asf1, stronger effect = lower value 1.01 | locus YJL154C, strain vps35, stronger effect = lower value 1 | locus YJL166W, strain qcr8, stronger effect = lower value 0.944 | locus YKL160W, strain elf1, stronger effect = lower value 0.986 | locus YKR026C, strain gcn3, stronger effect = lower value 0.994 | locus YKR091W, strain srl3, stronger effect = lower value 1.01 | locus YLL001W, strain dnm1, stronger effect = lower value 0.923 | locus YLL026W, stronger effect = lower value 0.98 | locus YLL041C, strain sdh2, stronger effect = lower value 1 | locus YLR027C, strain aat2, stronger effect = lower value 0.987 | locus YLR258W, strain gsy2, stronger effect = lower value 0.988 | locus YLR320W, strain mms22, stronger effect = lower value 0.929 | locus YLR342W, strain FKS1, stronger effect = lower value 1.01 | locus YLR357W, strain rsc2, stronger effect = lower value 1.07 | locus YLR370C, strain arc18, stronger effect = lower value 1.02 | locus YLR384C, strain iki3, stronger effect = lower value 1.01 | locus YML120C, strain ndi1, stronger effect = lower value 0.928 | locus YMR058W, strain fet3, stronger effect = lower value 0.959 | locus YMR125W, strain sto1, stronger effect = lower value 1 | locus YMR129W, stronger effect = lower value 1.01 | locus YMR231W, strain pep5, stronger effect = lower value 1.02 | locus YNL209W, strain ssb2, stronger effect = lower value 1.02 | locus YNL248C, strain rpa49, stronger effect = lower value 0.987 | locus YNL322C, strain KRE1 (second series), stronger effect = lower value 1 | locus YNR049C, strain mso1, stronger effect = lower value 1 | locus YOR001W, strain rrp6, stronger effect = lower value 0.944 | locus YOR070C, strain gyp1, stronger effect = lower value 0.997 | locus YOR080W, strain dia2, stronger effect = lower value 1.02 | locus YOR083W, strain WHI5, stronger effect = lower value 0.979 | locus YOR106W, strain vam3, stronger effect = lower value 0.911 | locus YOR265W, strain rbl2, stronger effect = lower value 1.01 | locus YOR290C, strain snf2, stronger effect = lower value 0.887 | locus YPL078C, strain atp4, stronger effect = lower value 0.929 | locus YPL106C, strain sse1, stronger effect = lower value 1.03 | locus YPL240C, strain hsp82, stronger effect = lower value 0.974
